BAZ2B block = qHTS Assay for Inhibitors of BAZ2B | Bromodomain adjacent to zinc finger domain protein 2B (Homo sapiens), Q9UIF8 | AlphaScreen BAZ2B-H3K14Ac peptide displacement | Potency, µM (highest dose often 114 µM), without a hit: top-dose activity change, negative = inhibition, actives largely listed as inhibitors | 4.4% of 360,000 active | AID 504333, 2011; further: potency means the concentration at half of the fitted maximal effect; on the % scale 0 is the no-effect control and ±100 the full control effect; nearly all actives have a fitted effect of over 60% in size
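In this displacement format the biotinylated H3(5-23) peptide acetylated at Lys14 serves as ligand at 50 nM, with BAZ2B at 50 nM in PBS pH 7.4 containing 0.01% Tween-20. Donor and acceptor beads are 10 ug/mL final.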
G9a block = qHTS Assay for Inhibitors of Histone Lysine Methyltransferase G9a; 8.8% of 350,000 active; G9a H3K9 monomethylation, AlphaScreen, 2 h; Histone-lysine N-methyltransferase EHMT2 (Homo sapiens), Q96KQ7; Potency, µM (highest dose often 102 µM), for inactives: top-dose activity, negative = inhibition, hits mostly inhibitors; AID 504332, 2011; further: potency means the concentration at half of the fitted maximal effect; on the % scale 0 is the no-effect control and ±100 the full control effect; nearly all actives have a fitted effect of over 75% in size
Target sequence (Q96KQ7 913-1193 limits assumed): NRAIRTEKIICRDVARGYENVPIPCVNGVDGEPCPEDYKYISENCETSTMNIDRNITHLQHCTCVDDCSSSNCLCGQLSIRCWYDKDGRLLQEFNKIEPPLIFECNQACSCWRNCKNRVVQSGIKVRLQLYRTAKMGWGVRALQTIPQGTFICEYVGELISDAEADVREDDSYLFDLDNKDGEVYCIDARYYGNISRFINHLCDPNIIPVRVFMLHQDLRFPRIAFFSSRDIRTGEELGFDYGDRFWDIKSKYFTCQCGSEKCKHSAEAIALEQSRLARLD
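G9a (20 nM) preincubated 15 min RT with compounds, then 500 nM biotinylated H3K9 peptide and 20 uM SAM added; 2 h RT reaction. Monomethyl-H3K9 product detected by AlphaScreen with anti-H3K9me1 antibody, streptavidin donor and anti-rabbit IgG acceptor beads.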
JMJD2A Tudor inh = qHTS Assay for Inhibitors of JMJD2A-Tudor Domain; AlphaScreen JMJD2A-Tudor / H3K4me3 peptide binding; 4.4% of 390,000 active; Potency, µM (doses to about 114 µM), for the others: at the highest dose activity change, negative = inhibition, actives largely listed as inhibitors; Lysine-specific demethylase 4A (Homo sapiens), O75164; further: potency means the concentration at half of the fitted maximal effect; on the % scale 0 is the no-effect control and ±100 the full control effect; nearly all actives have a fitted effect of over 50% in size
Six1-Eya2 inh = qHTS Assay for Inhibitors of the Six1/Eya2 Interaction | 0.56% of 360,000 active | activity change, % (concentration not given with the values) | Homeobox protein SIX1 (Homo sapiens) + Protein phosphatase EYA2 (Homo sapiens), … | AlphaScreen GST-Six1/His-Eya2 binding, biochemical; active compounds read low; in the data active means activity change below about -65%; inconclusive means mostly about -30% to -63%; further: on the % scale 0 is the no-effect control and ±100 the full control effect
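AlphaScreen with GST-Six1 and His-Eya2 (5X mix: 250 nM and 500 nM), glutathione donor and nickel acceptor beads; buffer 50 mM Tris pH 8.0, 300 mM NaCl, 1 mM TCEP; 1 h at 37 C in the dark.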
HP1b chromo inh = HTS for Inhibitors of HP1-beta Chromodomain Interactions with Methylated Histone Tails; Chromobox protein homolog 1 (Homo sapiens), P83916; AlphaScreen HP1-beta / biotin-H3K9me3 peptide binding; Potency, µM (series often up to 114 µM), without a hit: top-dose activity change, negative = inhibition, actives largely listed as inhibitors; 0.56% of 390,000 active; further: potency means the concentration at half of the fitted maximal effect; nearly all actives have a fitted effect of over 70% in size
Target sequence (P83916 whole entry, looked up): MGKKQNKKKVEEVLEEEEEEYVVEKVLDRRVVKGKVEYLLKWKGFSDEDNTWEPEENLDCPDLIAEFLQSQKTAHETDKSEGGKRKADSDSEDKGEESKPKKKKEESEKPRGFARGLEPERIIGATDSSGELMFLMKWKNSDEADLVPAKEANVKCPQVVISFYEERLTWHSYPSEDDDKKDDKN
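AlphaScreen: HP1-beta (50 nM) preformed 30 min with biotin-H3(1-18)K9me3 peptide (50 nM) in PBS pH 7.4, 0.01% Tween-20. Compound added for 30 min at RT, then streptavidin donor/nickel chelate acceptor beads (10 ug/mL) for 30 min.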
CtBP-E1A inh = qHTS Assay for Inhibitors of the CtBP/E1A Interaction; CtBP / adenovirus E1A interaction (AlphaScreen); AlphaScreen GST-E1A/His-CtBP binding, 1536-well; active compounds read low; activity change, % (test concentration not listed); 0.49% of 340,000 active; AID 651724, 2012; in the data active means activity change below about -65%; inconclusive means mostly about -30% to -63%; further: on the % scale 0 is the no-effect control and ±100 the full control effect
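Steps: dispense buffer (Tris pH 8.0, NaCl 300 mM, TCEP 1 mM, BSA, Tween 20); add 5X protein mix (GST-E1A, His-CtBP, 125 nM each); pin 23 nL compound; 2 h at 37 °C, dark; add 5X beads (50 ug/mL); 1 h; read.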
Active calls of the source: *; ? = inconclusive; . = not tested or not shown; [ ] = dose if it differs, or a comment. Most compounds without a hit are left out; they make up all but 10% or so of the library. Unless noted, the call rests on the fitted dose curve; in most records, active means well fitted inhibition curve with a large enough effect; inconclusive means small, poorly fitted or top-dose-only effect; inactive means no such curve, though single readings can be large or run the other way.

SMILES	BAZ2B block	G9a block	JMJD2A Tudor inh	Six1-Eya2 inh	HP1b chromo inh	CtBP-E1A inh
CCCCC(=O)NC(=S)NNC(=O)CC	17.8%	7.08µM*	6.9%[11.4 µM]	-3.2	50.9%	-2.0
CN1CCc2c(n(CC(O)CN(CCO)CCO)c3ccccc23)C1=O (configuration not stated)	-15.5%	35.5µM*	-28.4%	2.1	49.9%	.
O=C1OC(c2ccccc2)=N/C1=C\C=C\c1ccco1	?	.	?	-0.5	-17.3%	-1.1
CCN1C(=O)[C@H]2[C@@H](c3ccc(Cl)cc3)N3C(=O)CN(CC4CC4)C(=O)[C@@]3(Cc3ccccc3)[C@H]2C1=O	-25.1%	70.8µM*	1.4%	-6.2	37.4%	5.4
O=C(Nc1cc([N+](=O)[O-])ccc1N1CCCC1)c1ccco1	-11.2%	50.1µM*	-16.5%	-3.3	4.7%	18.6
CCN(CC)CCNC(=O)c1cc(Nc2ccc(OC)c(OC)c2)nc2ccccc12	39.8µM*	70.8µM*	?	-20.5	-15.3%	-21.3
Cc1cc(C=C2C(=O)CCCC2=O)c(C)n1-c1ccccc1	50.1µM*	50.1µM*	?	-4.2	-12.0%	-0.6
CCn1cc(C(=O)NC(=S)Nc2ccccc2Br)cn1	-21.5%	?	-21.3%	2.2	16.6%	1.1
CC(C)OCCCNC(=S)Nc1ccc(S(N)(=O)=O)cc1	-1.3%	10µM*	89.1µM*	1.7	31.6µM*	9.6
CCOc1cccc(C(=O)Nc2ccc(N3CCCC3)cc2)c1	-32.3%	3.55µM*	?	?	-9.8%	?
O=C(Nc1c(-c2ccccc2)nc2ccccn12)c1ccc(Br)cc1	3.0%	-3.0%[59 µM]	-18.8%	.	8.0%	.
Cc1ccccc1C(=O)NC(=S)Nc1ccc(N2CCOCC2)cc1	?	44.7µM*	?	-15.7	?	-13.5
COc1ccc(-c2cc(=O)n(-c3nc4ccccc4[nH]3)[nH]2)cc1	28.2µM*	79.4µM*	?	?	14.5%	-65.5*
O=C(N[C@@H](Cc1ccccc1)C(=O)OCc1ccccc1)c1nc[nH]c1C(=O)N1CCNCC1	.	.	50.1µM*	-0.6	3.1%	-3.8
COc1ccc(-c2cc3ccc(O)c(CN4CCC(C)CC4)c3oc2=O)cc1OC	8.2%	0.5%[59 µM]	-8.1%	.	18.2%[57 µM]	.
Nc1c([N+](=O)[O-])cnnc1-c1ccccc1	0.3%	15.8%	-13.6%	12.5	7.8%	-3.5
O=C(CSc1cn(CC(=O)N2CCCCC2)c2ccccc12)NCc1ccccc1	-17.0%	-36.9%[59 µM]	-8.1%	.	34.6%	.
CCOc1cc(-c2nc(-c3ccc(Br)cc3)no2)cc(OCC)c1OCC	10.9%	16.2%[59 µM]	-2.4%	.	51.8%	.
O=C(NCc1ccccc1)c1cc(C2CCCN(S(=O)(=O)c3ccccc3)C2)on1 (configuration not stated)	.	.	.	-1.9	.	1.3
O=C(CN1CCN(c2ccc([N+](=O)[O-])cc2)CC1)c1ccccc1	-25.7%	7.08µM*	?	-4.7	-4.1%	-8.0
O=C(Nc1ccc(F)cc1F)N1CCc2c(sc3c2CCCC3)C1c1ccc(F)cc1 (configuration not stated)	-23.2%	-1.1%[12.7 µM]	-9.9%	.	3.9%	.
Cc1ccc(S(=O)(=O)NCC(=O)NCC(=O)OCc2c(F)cccc2Cl)cc1	2.8%	8.91µM*	-4.9%	0.1	18.5%	-16.8
C/C(=N\NC(N)=S)C1C2C3CC4C5CC(C42)C1C53 (configuration not stated)	-38.1%	39.8µM*	-9.8%	-10.1	26.3%	3.9
O=C1CC(Sc2nnc(-c3ccccc3)o2)C(=O)N1c1ccccc1 (configuration not stated)	9.7%	?	-8.1%	4.0	2.9%	2.1
COc1ccc(S(=O)(=O)c2c(O)c3ccc(C(=O)Nc4ccc(F)cc4F)cc3[nH]c2=O)cc1	?	?	-10.1%	?	66.1%	?
SMILES	BAZ2B block	G9a block	JMJD2A Tudor inh	Six1-Eya2 inh	HP1b chromo inh	CtBP-E1A inh
COc1ccc(CCNC(=O)Cc2c(C)c3cc(OC)c(OC)cc3oc2=O)cc1	-1.6%	6.8%[59 µM]	-12.8%	.	33.8%	.
CCOc1ccc(CNC(=O)c2ccc3nc(C(C)C)oc3c2)cc1	5.4%	0.6%[59 µM]	-15.7%	.	8.9%[57 µM]	.
Cc1cc(C(=O)COC(=O)Cc2ccc(Br)cc2)c(C)n1C	50.1µM*	?	-29.9%	-10.8	1.9%	-13.4
CCCCn1c(-c2cccc(F)c2)nc2c1c(=O)[nH]c(=O)n2CC(C)C	6.4%	26.4%	-13.0%	3.6	-4.7%	2.5
O=C(O)c1ccc(N/N=C/C=C/c2ccccc2)cc1	?	70.8µM*	-31.4%	6.3	7.4%	-5.8
CC1CCCCC1NCC(=O)Nc1ccccc1-c1ccccc1 (configuration not stated)	?	6.31µM*	-13.0%[11.4 µM]	0.4	-13.7%	3.1
CCOC(=O)c1cc(-c2ccccc2)nn1CCC#N	5.2%	10.4%	-19.0%	2.9	32.2%	-0.6
COc1cccc(C(=O)OCC(=O)Nc2cc(C)c(C)cc2[N+](=O)[O-])c1	?	8.5%[59 µM]	?	-9.5	-1.8%	-17.1
O=C(CSc1ccc2nc(-c3ccccc3)cn2n1)Nc1cccc(F)c1	15.3%	-37.7%[59 µM]	27.9%	.	34.9%[57 µM]	.
CN(C)S(=O)(=O)c1ccc(-c2csc(N/N=C/c3ccc(O)cc3)n2)cc1	?	22.4µM*	?	-11.3	-1.9%	-8.4
C[C@@H]1CN([C@@H](C)CO)C(=O)c2cc(Br)cnc2O[C@H]1CN(C)C(=O)Cc1cccnc1	.	.	.	-5.1	.	-11.3
COC1(c2ccccc2)NC(=S)NN=C1c1ccccc1 (configuration not stated)	-4.5%	?	-21.0%	?	11.6%	?
CCOC(=O)N1CCN(C(=O)C2CCN(C(=O)Nc3ccccc3)CC2)CC1	.	.	-11.0%	1.8	27.6%	8.3
c1nc(NCc2ccc3c(c2)OCO3)c2cc(-c3ccoc3)ccc2n1	50.1µM*	-0.2%[12.7 µM]	-22.9%	.	11.8%	.
Cc1cnc(NC(=O)CSc2ncc(-c3ccccc3)n2Cc2ccco2)s1	22.4µM*	?	?	?	-1.8%	-23.5

Source: PubChem
